Only some compounds are listed: those with a hit (about 11% of all), similar ones and a draw of the others.
AMA1-RON2 inh: inhibitors of Plasmodium falciparum AMA1-RON2 interaction; AlphaScreen AMA1-biotinylated RON2 peptide binding; Potency, µM (top dose mostly 58.2 µM), without a hit: top-dose activity change, negative = inhibition, actives largely listed as inhibitors; AID 720542; 360,000 compounds, 0.2% hits;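 further: 0% = vehicle wells and -100% = peptide control; nearly all actives have a fitted effect of over 45% in size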
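AMA1 (3D7) with his tag at 25 nM final met compounds first, then biotinylated RON2 peptide at 25 nM; detection used donor plus acceptor beads, 10 µg/mL apiece, read by AlphaScreen after 30 min at room temperature.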
Sm TGR block: S. mansoni TGR enzyme inhibition | Potency, µM (doses to about 114 µM), for inactives: at the highest dose activity change, negative = inhibition, actives largely listed as inhibitors | purified TGR, DTNB reduction, TNB absorbance 405 nm | Q962Y6 | 360,000 compounds, 3% hits | AID 485364; further: on the % scale 0 is the no-effect control and ±100 the full control effect; nearly all actives have a fitted effect of over 60% in size
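TGR 20 nM + NADPH 100 uM (dispensed conc.), cpd preinc 15 min RT; start with NADPH (500 uM addition) then DTNB (15 mM addition). Kinetic TNB absorbance, 405 nm filter. Four-parameter Hill fit across titration.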
Pf growth 96h: inhibits malaria parasite growth, 96 h | Potency, µM (doses to about 28.7 µM), for inactives: at the top dose activity change, negative = inhibition, actives largely listed as inhibitors | AID 504834 | P. falciparum luciferase reporter growth, 96 h | 320,000 compounds, 6.9% hits; further: on the % scale 0 is the no-effect control and ±100 the full control effect
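Parasite growth measured via integrated firefly luciferase reporter in P. falciparum. Infected erythrocytes at 2% hematocrit, 0.05% parasitemia final were treated 96 hours at 37 C under 5% CO2, and luminescence was read.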
Pf growth 48h: P. falciparum growth inhibition at 48 hours (one generation) | P. falciparum luciferase growth in erythrocytes, 48 h | Potency, µM (titrated, usually from 28.7 µM), inactives show at the highest dose activity change, negative = inhibition, actives largely listed as inhibitors | 310,000 compounds, 5.9% hits | AID 504832; further: on the % scale 0 is the no-effect control and ±100 the full control effect
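Cell-based growth assay: transgenic P. falciparum expressing firefly luciferase, cultured in red cells within RPMI 1640 containing 0.5% w/v Albumax, 24 mM bicarbonate and gentamycin. A drop in luciferase activity indicates inhibition.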
NS1 function inh: inhibitors of influenza NS1 protein function; Potency, µM (top dose mostly 46.1 µM), for inactives: at the top dose activity, positive = more growth; 270,000 compounds, 0.4% hits; AID 2326; calls by dose curve; further: actives are rising curves; nearly all actives have a fitted effect of over 50% in size
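Growth recovery, yeast-based: influenza A NS1 expressed in S. cerevisiae causes slow growth, and suppressors are detected by OD600. The parent strain without NS1 is used as positive control.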
* = called active by the depositor; ? = inconclusive; / = no result shown; [ ] = another dose, or the depositor's remark. Unless noted, the call rests on the fitted dose curve; in most records, active means well fitted curve in the direction sought with a large enough effect; inconclusive means small, poorly fitted or top-dose-only effect, or another doubt; inactive means no such curve, though single readings can be large; an effect the other way counts as inactive or inconclusive. Potency means the concentration at half of the fitted maximal effect.

SMILES	AMA1-RON2 inh	Sm TGR block	Pf growth 96h	Pf growth 48h	NS1 function inh
CCOC(=O)c1sc(NC(=O)CN2C(=O)NC3(CCCCCCC3)C2=O)c(C(=O)OCC)c1C	65%	4%	9.3µM*	8.3µM*	-4%
COc1ccc(OC)c(CN2CCN(C(=O)CNC(=O)c3ccc(C(C)(C)C)cc3)CC2)c1	-13%	-12%	12µM*	?	/
CCn1c(O)c(/C(C)=N/N2CCCCC2c2cccnc2)c(=O)[nH]c1=S (stereo unspecified)	-17%	-2%	13µM*	?	10%
O=S(=O)(NCC(c1ccco1)S(=O)(=O)c1ccccc1)c1cc(F)ccc1F (stereo unspecified)	/	7.1µM*	/	/	/
CC(NC(=O)COC(=O)C12CC3CC(CC(Br)(C3)C1)C2)c1ccccc1 (stereo unspecified)	-8%	/	/	/	/
COc1ccc(Cn2c(SCc3ccccc3C)nc3cc(OC)c(OC)cc3c2=N)cc1	/	-21%	1.7µM*	5.9µM*	-76%
COc1ccc(C(OC(=O)c2ccco2)C(=O)NC(C)(C)C)cc1 (stereo unspecified)	7%	/	115%	2%	0%
CCc1nc(SCC(=O)Nc2ccccc2OC)c2c(C)c(C)sc2n1	-23%	-1%	8%	13µM*	-4%
COc1ccc(-n2c(SCC(=O)O)nc3sc4c(c3c2=O)CCCC4)cc1	6%	0%	-4%	-4%	2%
COc1ccc2[nH]c(C)c(CCNC(=S)Nc3cccc(C)c3C)c2c1	25%	-1%	-13%	?	17%
CCC(=O)N(Cc1cc2cc(C)c(C)cc2[nH]c1=O)C1CCCCC1	4%	-27%	52%	?	-4%
CCS(=O)(=O)c1ccc(O)c(NC(=O)Nc2ccccc2OC)c1	-6%	-2%	25%	14%	-1%
COc1ccc(-c2nn(-c3ccccc3)cc2C(=O)N2CCN(S(=O)(=O)c3ccccc3[N+](=O)[O-])CC2)cc1	-9%	/	/	/	/
CC(C)CNS(=O)(=O)c1ccc(CCC(=O)Nc2cc(Cl)ccc2Oc2ccccc2)cc1	28%	6%	4.1µM*	/	24%
COc1cc(S(=O)(=O)n2ccnc2C(C)C)ccc1Br	/	1%	/	/	/
COc1ccc(NC(=S)Nc2ccc3nsnc3c2)cc1	57%	40µM*	0.23µM*	20%	-10%
CN(C(=S)Nc1ccccc1)c1ccccc1	18%[2.32 µM]	-31%	-3%	6%	8%
Cc1ccccc1NC(=O)CSc1nc(-c2ccco2)nc2cc(=O)[nH]n12	/	40µM*	/	/	/
CN[C@@H]1C[C@@H](c2ccc(Cl)c(Cl)c2)c2ccccc21	/	-1%	13µM*	15µM*	-43%
O=S(=O)(c1cccc(F)c1)N1CCC(Oc2ccc(-n3cnnn3)cc2)CC1	/	7%	/	/	/
O=c1[nH]c(SCc2ccc(Cl)cc2)nc2ccccc12	0%	12%	13µM*	?	6%
CN(C(=S)NC1CCCCC1)C1(c2ccccc2Cl)CCCCC1=O (stereo unspecified)	-11%	-3%	?	12µM*	3%
Cc1cn2c(=O)c(C(=O)N3CCN(c4ccccc4Cl)CC3)cnc2s1	31%	-4%	23%	46%	/
N#Cc1c(N)nc2c(c1-c1cccnc1)CCCCC2	-24%	0%	/	?	-11%
O=C(Nc1ccc(C(=O)NCc2ccccc2)cc1)C1=CSCCO1	-4%	-7%	?	9%	-1%
COc1cc(OC)c(OC)cc1CN1CCCC(C(=O)c2ccccc2SC)C1 (stereo unspecified)	-19%	-8%	3.7µM*	-7%	-2%
COc1ccc(C(=O)Nc2ccc(N3CCOCC3)cc2)cc1S(=O)(=O)N1CCOCC1	-19%	6%	9%	43%	/
